Screening results: PubChem BioAssay, National Center for Advancing Translational Sciences (NCATS)
IL1B secr inh: inhibitors of inflammasome signaling (IL-1 beta secretion). THP-1 LPS/ATP IL-1B secretion, AlphaLISA, 16 h; hits give low values. activity change, % at 57.5 µM. 360,000 tested, 4.7% active; in the data active = activity change below about -50%; inconclusive = mostly about -30% to -49%
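Secreted IL-1B measured by AlphaLISA bead assay after 16 h compound exposure of THP-1 cells; compounds (final up to 57.5 uM) added 1 h before LPS (250 ng/mL) and ATP (1.25 mM) stimulation; lower signal means less secretion.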
TDP1 cell CPT: DT40-hTDP1 cell growth loss with CPT. 420,000 tested, 12% active. AID 686979. chicken DT40 Tdp1-/-;hTDP1 cells + 20 nM CPT, ATP luminescence, 48 h. Potency, µM (highest dose often 46.2 µM), inactives show top-dose activity change, negative = growth inhibition, hits mostly inhibitors; note: potency is the fitted concentration of half-maximal effect; nearly all actives have a fitted effect of over 55% in size
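Chicken DT40 Tdp1-/- cells complemented with human TDP1, 400 cells/well, exposed to compounds plus 20 nM camptothecin for at least 48 h at 37 C; viability read as ATP content by CellTiter-Glo luminescence.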
12-LOX inh: blocks human arachidonate 12S-lipoxygenase. P18054. 580,000 tested, 1.1% active. Potency, µM (titrated, usually from 108 µM), without a hit: at the top dose activity change, negative = inhibition, hits mostly inhibitors. purified 12hLO, xylenol orange hydroperoxide absorbance; note: potency is the fitted concentration of half-maximal effect
Target sequence (P18054 whole entry, looked up): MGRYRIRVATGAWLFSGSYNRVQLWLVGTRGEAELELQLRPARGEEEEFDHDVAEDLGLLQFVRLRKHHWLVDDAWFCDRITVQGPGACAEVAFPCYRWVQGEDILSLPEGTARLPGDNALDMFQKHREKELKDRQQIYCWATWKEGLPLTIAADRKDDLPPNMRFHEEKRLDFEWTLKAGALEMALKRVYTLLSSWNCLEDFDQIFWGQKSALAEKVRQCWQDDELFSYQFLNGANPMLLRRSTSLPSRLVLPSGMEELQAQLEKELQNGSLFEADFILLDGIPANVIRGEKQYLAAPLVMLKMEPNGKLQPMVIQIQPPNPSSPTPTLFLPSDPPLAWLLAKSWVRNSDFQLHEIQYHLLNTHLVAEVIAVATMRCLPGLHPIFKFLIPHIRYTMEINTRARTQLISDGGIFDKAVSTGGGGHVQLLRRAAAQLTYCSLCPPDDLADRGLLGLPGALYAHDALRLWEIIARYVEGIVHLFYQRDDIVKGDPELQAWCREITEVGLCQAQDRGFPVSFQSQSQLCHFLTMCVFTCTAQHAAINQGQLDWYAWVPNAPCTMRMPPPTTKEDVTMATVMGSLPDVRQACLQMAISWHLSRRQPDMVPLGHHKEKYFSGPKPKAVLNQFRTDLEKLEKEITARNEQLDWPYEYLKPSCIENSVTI
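Hydroperoxide product was detected by ferrous iron/xylenol orange as the 573 to 405 nm absorbance ratio. Arachidonic acid at 40 uM (final) was turned over for 30 min at room temperature by 150 nM human 12hLO, pH 7.0 Hepes buffer, after 15 min compound preincubation.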
HT1080 IDH1KD tx: toxicity to HT-1080 IDH1 knockdown cells (counter line) | HT-1080 IDH1 knockdown viability, ATP luminescence, 48 h | Potency, µM (doses to about 46.1 µM), without a hit: top-dose activity, negative = toxicity, usual class: cytotoxic | 360,000 tested, 2% active;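 note: potency is the fitted concentration of half-maximal effect; 0% = DMSO wells and -100% = cell-free medium wells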
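Assay cells: HT-1080 with IDH1 knockdown, 750 per well, RPMI/5% FBS. Exposure: 48 h at 37 °C following 2 h pre-incubation. Read: CellTiter-Glo luminescence; fitted concentration-response, curve class assigned.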
HT1080NT lethal: kills 2HG-producing HT-1080-NT fibrosarcoma cells | HT-1080-NT fibrosarcoma viability, CellTiter-Glo ATP luminescence, 48 h | Potency, µM (top dose mostly 46.1 µM), inactives show at the highest dose activity, negative = less viability, usual class: cytotoxic | 360,000 tested, 1.6% active | AID 686970;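 note: NT is the 2HG producing partner of a matched IDH1 knockdown line; potency is the fitted concentration of half-maximal effect; 0% = DMSO-treated cells and -100% = media-only wells without cells; nearly all actives have a fitted effect of over 55% in size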
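Fibrosarcoma NT cells, 750 per well in 5% FBS RPMI, were exposed to compound for 48 hours. Viability: CellTiter-Glo luminescence.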
TDP1 cell noCPT: qHTS for Inhibitors of human tyrosyl-DNA phosphodiesterase 1 (TDP1): qHTS in cells in absence of CPT; DT40 Tdp1-/- hTDP1 cells, no CPT, ATP luminescence, 48 h; Potency, µM (series often up to 46.2 µM), for inactives: at the top dose activity change, negative = growth inhibition, hits mostly inhibitors; 420,000 tested, 15% active; note: potency is the fitted concentration of half-maximal effect; nearly all actives have a fitted effect of over 55% in size
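Luminescent ATP content (CellTiter-Glo) served as the growth readout. Knockout chicken DT40 cells expressing human TDP1 were exposed to compounds without camptothecin for a minimum 48 hr at 37 °C.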
* = called active by the depositor; i = inactive; ? = inconclusive; . = no result shown; [ ] = dose if it differs, or a comment. The entries come from a sample that favours hits as a whole. Unless noted, calls come from the whole dose curve; as a rule, active = well fitted curve in the direction sought with a large enough effect; inconclusive = small, poorly fitted or top-dose-only effect, or another doubt; inactive = no such curve, though single readings can be large; an effect the other way counts as inactive or inconclusive. Unless noted, % is set by controls: 0 for no effect and ±100 for the full control effect.

SMILES	IL1B secr inh	TDP1 cell CPT	12-LOX inh	HT1080 IDH1KD tx	HT1080NT lethal	TDP1 cell noCPT
COc1ccccc1CCn1cnc(-c2cccc(Br)c2)c1C(C)C	.	.	-21%	.	.	.
COCCN1CCCCCC(O)c2cc(C(=O)N(C)Cc3ccc(N4CCCCC4)cc3)ccc21 (stereo unspecified)	.	.	77%	.	.	.
CCOP(=O)(OCC)c1nc(-c2cccc([N+](=O)[O-])c2)oc1N1CCCCC1	0	?	0%	0%	-1%	21µM*
C#CCNC(=O)C[C@@H]1C[C@@]2(C(=O)OC)CCCCC=C2N(Cc2ccc(Cl)cc2Cl)C1=O	-19	?	0%	-26%	-18%	18µM*
Cc1ccc(C)c(NC(=S)N2CCCCCC2)c1	25	21µM*	0%	1%	5%	16µM*
CCOC(=O)c1oc2ccc(S(=O)(=O)N3CCc4nnc(C5CC5)n4CC3)cc2c1C	.	.	11%	.	.	.
CCOC(=O)c1ccccc1NS(=O)(=O)c1ccc(OCC)cc1	8	7.9µM*	26%	2.2µM*	7.1µM*	13µM*
COc1ccc(CN2CC(C(=O)NCc3ccncc3)C3(CCOCC3)C2)cc1 (stereo unspecified)	.	.	87%	.	.	.
CCCCN(C)CCNC(=O)c1cc2cc3ccc(OC)cc3nc2o1	?	1%	-54%	-1%	-7%	-33%
O=C(/C=C/c1ccccc1)CC(O)(c1ccccc1)C(F)(F)F (stereo unspecified)	-99*	16µM*	6%	10µM*	13µM*	11µM*
CCOC(=O)[C@@H]1[C@H]2COc3ccccc3[C@H]2N2C(=O)N(c3ccc(Cl)cc3)C(=O)[C@]12C	0	?	11%	3%	-23%	21µM*
COc1cc2c(cc1O)CCC1C2CC[C@@]2(C)C1CC[C@@H]2O (stereo partly specified)	.	2.4µM*	?	.	.	1.9µM*
CCOC(=O)/C(=C\Nc1cccc(OCc2ccccc2)c1)NC(=O)c1ccccc1	.	.	-19%	.	.	.
c1ccc(Nc2nc(N3CCCCC3)nc(N3CCCCC3)n2)cc1	-11	?	-1%	?	?	?
O=C(Nc1cccc(-c2nc3ncccc3o2)c1)c1sc2cc(Cl)ccc2c1Cl	1	?	-1%	-5%	10%	?
CCOc1cc(-c2sc(Nc3cc(C)ccc3OC)n[n+]2-c2ccccc2)ccc1OC	3	15µM*	?	-9%	-6%	16µM*
O=C(NCCCN1CCCCC1)c1cc(Sc2ccc(Cl)cc2)nc2ccccc12	.	16µM*	?	.	.	23µM*
CCc1nnc(NC(=O)CSc2nncc(=O)n2N)s1	65	9%	-10%	4%	-5%	18%
CCCC#CC(C)(O)CNC(Cc1ccccc1)C(=O)O (stereo unspecified)	.	.	-12%	.	.	.
CCN1C(=O)[C@H]2[C@@H](c3ccc(-c4cccc(Cl)c4)c(OC)c3)N[C@@](Cc3ccccc3)(C(=O)OC)[C@H]2C1=O	?	?	-21%	-18%	0%	18µM*
Cc1cc(C(=O)CSc2nnc(COc3ccc(Cl)cc3)n2C)c(C)n1CC(F)(F)F	.	.	46%	.	.	.
COc1cccc(-c2nc(CS(=O)(=O)CC(=O)NCCCN3CCOCC3)c(C)o2)c1	-77*	-4%	-4%	16%	0%	14%
C=CCn1c(O)c(N=NC(=O)CNC(=O)c2ccco2)c2ccccc21	37	6.5µM*	-1%	21µM*	?	4.1µM*
Cn1cc(C(=O)N2CCC(OC3CCN(S(C)(=O)=O)CC3)CC2)cn1	.	.	48%	.	.	.
C=CCNc1nc(-c2cc3ccccc3o2)cs1	-95*	-20%	50µM*	2%	4%	-18%
SMILES	IL1B secr inh	TDP1 cell CPT	12-LOX inh	HT1080 IDH1KD tx	HT1080NT lethal	TDP1 cell noCPT
O=C1CC(c2ccccc2)N(Cc2ccncc2)CCCN(C(=O)c2cc3ccccc3[nH]2)CCN1 (stereo unspecified)	.	.	5%	.	.	.
Fc1ccc(Sc2ccccc2CNC2=NCCN2)cc1	?	12µM*	?	?	-17%	18µM*
COc1ccc(C(=O)N(Cc2ccccc2)c2cccc(C)c2)cc1	13	15µM*	44%	-17%	-21%	?
O=C(C1CCOCC1)N1CCCC(N2CCN(c3ccc(F)cc3)CC2)C1 (stereo unspecified)	-3	-15%	-10%	0%	-5%	19%
CCCn1c2ccc(F)cc2c2nnc(NN)nc21	7	?	32%	-23%	-6%	?
COC(=O)C1=C(C)N(Cc2ccccc2)C(=NCc2ccccc2)N[C@H]1c1cccc(C(F)(F)F)c1	?	5.8µM*	.	?	?	5.8µM*
Cn1nnnc1SCC(=O)c1ccc(-c2ccccc2)cc1	.	.	6%	.	.	.
CCSc1ccc([C@@H]2[C@H]3C(=O)N(CC)C(=O)[C@H]3[C@]3(C(=O)OC)CCCCN23)cc1	8	?	?	5%	0%	23µM*
CCc1c(C)sc2c1CCN(C(=O)Nc1ccccc1C(=O)OC)C2c1ccc(F)cc1 (stereo unspecified)	.	?	-19%	.	.	?
O=C(Nc1cccc2c1CCCC2)c1cc(C2CCCCN2C(=O)c2cccs2)on1 (stereo unspecified)	17	8.2µM*	4%	?	?	8.2µM*
CC(=O)Nc1ccc(C(=O)OCC(=O)N(c2ccccc2)C2CCS(=O)(=O)C2)cc1 (stereo unspecified)	-6	-3%	1%	13%	11%	-13%
CCS(=O)c1ccccc1C(=O)NCc1ccc(C)cc1 (stereo unspecified)	.	.	18µM*	.	.	.
CC1(C(=O)Nc2ccc(F)c(Cl)c2)Cc2c(-c3ccc(C(N)=O)cc3)ccnc2O1 (stereo unspecified)	-79*	21µM*	?	21µM*	?	18µM*
CC(C)c1ccccc1NC(=O)c1cc(Cl)ccc1F	.	.	-27%	.	.	.
COC(=O)c1cn(N(C)c2ncc(C(F)(F)F)cc2Cl)c(=O)c2ccccc12	29	?	9%	-15%	2%	?
Cn1c(=O)n(C)c2cc(NS(=O)(=O)c3ccccc3)c(NCc3ccccc3)cc21	.	15µM*	7%	.	.	?
O=C(Cc1cccs1)Nc1cc(S(=O)(=O)N2CCCCC2)ccc1Cl	-5	-18%	0%	-6%	-2%	-18%
CCOc1ccccc1CNC(=O)[C@@H]1CN(S(C)(=O)=O)C[C@H]1c1ccncc1	.	.	18%	.	.	.
CCOC(CNC(=O)c1ccc(N2CCc3ccccc32)c([N+](=O)[O-])c1)OCC	-19	21µM*	6%	-1%	-1%	18µM*
Cc1ccc(-n2ncc(C(=O)N3CCC(c4ccccc4)C3)c2C2CCN(C(=O)OC(C)(C)C)CC2)cc1 (stereo unspecified)	.	15µM*	-25%	.	.	23µM*
Cc1ccc(C(=O)N(CN2CCCC2=O)c2ccccc2)cc1C	21	?	-9%	-1%	-10%	?
CCc1ccccc1NS(=O)(=O)c1ccc(-c2cnc(C3CC3)o2)cc1	.	.	6%	.	.	.
